For 40 molecules, cell viability results are on record in the supplement of paper PMC10981050.

Several values for one entry are separate records, joined by “and”; a condition that tells them apart may be missing. Equal entries are not always repeated. Structures can show the parent of a compound that is named as a salt.

For this assay, the system named is K562. The experiment in a line: cell viability relative to vehicle control; higher = less cytotoxic. The note with it: 10 µM; SRSF2 genotype: SRSF2 P95H/wt. In outline:
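Four leukaemia lines, as CRISPR-edited mutant clones and isogenic wild-type clones, were tested against Selleck bioactive, kinase and epigenetic probe libraries after removal of identity-inconsistent compounds. Cells were exposed to a single 10 µM dose for 48 h, and CellTiter-Glo luminescence was then read. Viability was calculated relative to the on-plate vehicle control.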
Consider `COC(=O)c1ccc(O)c(C(=O)OC)c1` [Dimetghyl 4-Hydroxyisophthalate], for which the cell viability (usually a read-out of living cells in per cent, often relative to untreated cells) was 100% and 93.1%.

For the molecule `CN1CCN(c2cccc(Nc3nc4c(-c5ccc(S(C)(=O)=O)cc5)cccn4n3)c2)CC1`, the cell viability is 68% and 76.9%.

For `NS(=O)(=O)c1cc2c(cc1Cl)NC(C(Cl)Cl)NS2(=O)=O` (stereo not given) [Trichlormethiazide (Achletin)], the cell viability is 102% and 101%. In the case of `Nc1[nH]cnc2ncnc1-2` [Adenine hydrochloride], the cell viability was 127% and 120%.

As for `Nc1ccc(C(=O)O)c(O)c1` [Sodium 4-Aminosalicylate], the cell viability was 89.6% and 88.1%. The value for `O=c1c(-c2ccc(O)cc2)coc2cc(O[C@@H]3O[C@H](CO)[C@@H](O)[C@H](O)[C@H]3O)cc(O)c12` [Genistin (Genistoside)] was 95.5% and 108%. The value for `CC(C)=CCC[C@](C)(O[C@@H]1O[C@H](CO[C@@H]2OC[C@H](O)[C@H](O)[C@H]2O)[C@@H](O)[C@H](O)[C@H]1O)[C@H]1CC[C@]2(C)[C@@H]1[C@H](O)C[C@@H]1[C@@]3(C)CC[C@H](O[C@@H]4O[C@H](CO)[C@@H](O)[C@H](O)[C@H]4O[C@@H]4O[C@H](CO)[C@@H](O)[C@H](O)[C@H]4O)C(C)(C)[C@@H]3CC[C@]12C` [Ginsenoside Rb2] was 86% and 89.7%. In the case of `COc1ccc(COc2ccc(Cc3cnc(N)nc3N)cc2OC)cc1` it was 83.8% and 84%. Regarding `CCN(CC)CCCC(C)Nc1c2ccc(Cl)cc2nc2ccc(OC)cc12` (stereo not given) [Quinacrine Dihydrochloride Dihydrate], the cell viability is 2.28% and 4.46%.

Regarding `Cc1c(-c2ccnn2C)cc(C(=O)NCc2ccc(S(C)(=O)=O)cn2)c(=O)n1-c1cccc(C(F)(F)F)c1`, the cell viability is 97.6% and 102%. With `O=C(O)Cc1ccc2c(c1)C(=O)c1ccccc1CO2` [Isoxepac], the cell viability is 104%. The value for `CC1(C)S[C@@H]2[C@H](NC(=O)Cc3ccccc3)C(=O)N2[C@H]1C(=O)O` [Penicillin G Sodium] was 100% and 92%; that for `O=[N+]([O-])c1ccc(Sc2cccc[n+]2[O-])c2nonc12` was 0.23% and 0.26%.

On to `COC(=O)c1cc(OC)c2c(c1-c1c(C(=O)OC)cc(OC)c3c1OCO3)OCO2` [Bifendate], for which the cell viability is 109%.

With `N#Cc1ccc(-c2c(-c3ncn[nH]3)sc(N3CCOCC3)c2C#N)c(F)c1`, the cell viability was 60.4% and 73.5%. The value for `Cc1ncc(CCCN(C)C)cc1Nc1ncc2c(n1)-c1ccc(C(F)(F)F)cc1NC(=S)C2` was 46.2% and 57.9%; that for `Nc1ccccc1NC(=O)c1cnccn1` was 91.8% and 96%. In the case of `N[C@@H]1CCCN(c2c(/C=C3\SC(=O)NC3=O)cccc2-c2ccccc2)C1` it was 82.5% and 88.2%.

With `O=C(O)CCCC[C@@H]1CCSS1` (racemic) [Thioctic acid], the cell viability is 94.1% and 87.7%. Consider `COc1cn(-c2ccc(-n3cccn3)cc2F)nc(-c2ccnn2-c2ccccc2)c1=O`, for which the cell viability is 103% and 105%. For the molecule `COc1ccc(S(=O)(=O)N(CCO)c2ccccc2CN(C)C/C=C/c2ccc(Cl)cc2)cc1` [KN-93 Phosphate], the cell viability was 38.5% and 44%. `CC(C)OC(=O)C(C)(C)Oc1ccc(C(=O)c2ccc(Cl)cc2)cc1` [Fenofibrate (Tricor, Trilipix)]: the cell viability is 80.4% and 86.4%. In the case of `Cc1cc2c3c([n+](C)c4ccc(F)cc4c3c1)-c1cc(F)ccc1N2C` [RHPS 4 methosulfate] it was 48.6% and 58.2%. In the case of `COc1cc(Nc2ncc(F)c(Nc3ccc4c(n3)NC(=O)C(C)(C)O4)n2)cc(OC)c1OC` it was 99.2% and 103%. The value for `COc1cc2ncnc(Nc3ccc(Oc4ccccc4)cc3C)c2cc1OC` was 68% and 80.2%; that for `Cn1cc(-c2ccc(S(=O)(=O)n3ccc(/C=C/C(=O)Nc4ccccc4N)c3)cc2)cn1` was 15% and 29.1%; that for `Cn1cc(CNCC2CCN(c3ncc(C(=O)NO)cn3)CC2)c2ccccc21` was 1.34% and 13.5%. With `N[C@@H]1CN(c2c(F)cc3c(=O)c(C(=O)O)cn([C@@H]4C[C@@H]4F)c3c2Cl)CC12CC2` [Sitafloxacin hydrate], the cell viability is 103% and 104%. The value for `COC(=O)C1=C(C)NC(C)=C(C(=O)OC(C)C)C1c1cccc2nonc12` (stereo not given) [Isradipine (Dynacirc)] was 95.3% and 96.5%; that for `O=C(Nc1nccs1)C(c1cc(F)ccc1O)N1Cc2ccccc2C1=O` (stereo not given) was 103% and 94.9%. The value for `Nc1cc(F)ccc1NC(=O)/C=C/c1cnn(C/C=C/c2ccccc2)c1` was 89.5% and 93.8%; that for `C=C1[C@H](O)C[C@H]2[C@@H](/C=C(\C)C(=O)[C@@]3(O)C[C@H](C)[C@H](O)[C@@H]3[C@H]1O)C2(C)C` was 98.1% and 92%. Consider `O=C(Nc1cccc(C(F)(F)F)c1)Nc1cc(S(=O)(=O)NC2CC2)ccc1-c1ccsc1`, for which the cell viability was 82.6% and 92.4%. In the case of `CC(C)(NS(=O)(=O)c1ccc2c(Cl)cnc(N=C(N)N)c2c1)C(=O)O` it was 102% and 104%. Regarding `C[C@]12CCC3=C4CCC(=O)C=C4CC[C@H]3[C@@H]1CC[C@@]2(O)CC#N` [Dienogest], the cell viability is 104% and 96.7%. For the molecule `Cc1ccc(NS(=O)(=O)c2ccc3c(c2)C2C=CCC2C(c2ccc(C(=O)O)cc2)N3)cc1C` (stereo not given), the cell viability is 108% and 98.9%. As to `CC(=O)O[C@]1(C(C)=O)CC[C@H]2[C@@H]3C[C@H](C)C4=CC(=O)C=C[C@]4(C)[C@@]3(F)[C@@H](O)C[C@@]21C` [Fluorometholone Acetate], the cell viability is 93.4% and 95.3%. In the case of `Cc1cccc(-c2[nH]c(C(C)(C)C)nc2-c2ccc3nccnc3c2)n1` it was 111% and 95.8%. In the case of `COc1ccc(Cn2ccc3ccc(C(=O)NO)cc32)cc1`, the cell viability is 91.2% and 87.7%.

Consider `COc1cc(C(=O)O)ccc1NC(=O)[C@@H]1N[C@@H](CC(C)(C)C)[C@](C#N)(c2ccc(Cl)cc2F)[C@H]1c1cccc(Cl)c1F` [Idasanutlin (RG-7388)], for which the cell viability was 96.7% and 98.2%.
